According to ChEMBL document CHEMBL3988442, “University of Dundee, Small-Polar-MMV Screening Library” (2021):
Screen size: about 48,000 compounds; about 13,000 (27%) showed an effect of 50% or more. Some of the results follow.

test system: Wolbachia pipientis; assay: Anti-Wolbachia Cell-Based Screen; assay type: functional; set-up: scale not given: in the data most compounds retested in dose-response had high values; settings: 5 µM

| SMILES | Percent Effect [%] |
| --- | --- |
| CCc1nnsc1C(=O)N1CCCN(Cc2cnn(C)c2)CC1 | 1.125 |
| Cc1nc(-c2ccccc2)n(CC(=O)N(C(C)C)C(C)C)n1 | 7.414 |
| CC(C)(C)CN1CCCC2(CCN(C(=O)c3cn[nH]c3)C2)C1 (centres undefined) | -0.3441 |
| CS(=O)(=O)Nc1ccc([C@H]2OCC(=O)N[C@@H]2CO)cc1 | -3.066 |
| CCc1nc(N2CCCC(CCCOC)C2)c2cnn(C)c2n1 (centres undefined) | 108.6 |
| O=C(c1ccc[nH]1)N1CCN(C(c2ccccc2)C(F)(F)F)CC1 (centres undefined) | -1.01 |
| CCCNC(=O)Cn1c(C)nn(C(C)(C)C)c1=O | -1.553 |
| Cc1ccsc1C(=O)N1Cc2ncn(C)c2C(COCC2CC2)C1.O=C(O)C(F)(F)F (centres undefined) | 46.58 |
| Cc1cccnc1NC(=O)C1CCN(C(C)C(=O)NC(C)(C)C)CC1 (centres undefined) | -8.313 |
| COc1ccc(Cl)cc1CS(=O)(=O)CC(=O)NC(C)CCC(C)C (centres undefined) | 2.702 |
| CC(C)C(C)(O)CNC(=O)Nc1ccccn1 (centres undefined) | -16.52 |
| CCCc1nn(C2CCN(C3CC3)C2=O)c(=O)o1 (centres undefined) | -0.5192 |
| O=C(Nc1ccccc1CCc1ccccn1)NC1CCOCC1 | -7.389 |
| Cn1nc(CNC(=O)C2CCN(S(C)(=O)=O)CC2)cc1C1CC1 | 134.6 |
| COc1cc(C(=O)NCC2CCCN(Cc3ccco3)C2)ccn1 (centres undefined) | 2.476 |
| O=C1CC(NS(=O)(=O)c2ccc(Br)cc2)CN1 (centres undefined) | 151.1 |
| Cc1noc(C(C)C)c1C(=O)NCCC(=O)N1CCCCC1 | 90.26 |
| CCc1noc(CNC2CCCN(Cc3noc(C4CC4)n3)C2)n1 (centres undefined) | 122.3 |
| Cc1nn(-c2ccccc2Cl)c(C)c1CCC(=O)NCCS(C)(=O)=O | 98.33 |
| COc1cc(N2CCC(c3nccn3Cc3ccccn3)CC2)ncn1 | 2.703 |
| Cc1cc(C(=O)NC2CCc3nc(C)cn3C2)[nH]n1 (centres undefined) | -4.172 |
| CCOC1CC2(CCN(Cc3nccn3C)CC2)C1.O=C(O)C(F)(F)F | 2.92 |
| COCCO[C@@H]1CCN(Cc2csc(C)n2)[C@H]1Cc1ccccc1.O=C(O)C(F)(F)F | -4.722 |
| COC(=O)c1ccccc1NC(=O)c1nc2ccccc2n(C)c1=O | 2.974 |
